Screens as filed in PubChem BioAssay.
Hits are enriched below; roughly 11% of the tested compounds scored in any of these assays.
NPSR antagonist: antagonists of human neuropeptide S receptor cAMP signaling. Q6W5P4. CHO-NPSR cells, cAMP TR-FRET, antagonist mode. Potency, µM (series often up to 38.3 µM), inactives show top-dose activity change, negative = inhibition, usual class: inhibitors. hit rate 1% among 220,000. AID 1461; further: potency means the concentration at half of the fitted maximal effect; nearly all actives have a fitted effect of over 50% in size
ALDH1A1 block: blocks purified human ALDH1A1 activity. P00352. Purified ALDH1A1, NADH fluorescence, propionaldehyde substrate. Potency, µM (series often up to 75.3 µM), for the others: top-dose activity, negative = inhibition, most hits filed as inhibitors. hit rate 7.3% among 220,000. AID 1030; active means well fitted inhibition curve with a large enough effect, not every such curve was filed as active; inconclusive means small, poorly fitted or top-dose-only effect, or another doubt; inactive means no such curve, though single readings can be large or run the other way;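 further: potency means the concentration at half of the fitted maximal effect; plate controls were no enzyme wells and a reference inhibitor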
IMPase inh: IMPase inhibition in cells; AID 901; P97697; 120,000 tested, under 10 active; CHO-M1 cells, IP1 accumulation, HTRF TR-FRET ratio; inhibition (IP1 accumulation), % at 46.1 µM; active means well fitted curve in the direction sought with a large enough effect in the signal ratio, not every such curve was filed as active; inconclusive means small, poorly fitted or top-dose-only effect, or a change in a side signal; inactive means no such curve, though single readings can be large or run the other way; the % refers to the signal ratio;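 further: cells stimulated with carbachol in lithium chloride buffer; plate controls were DMSO basal wells for no effect and reference inhibitor wells for full effect; higher means more IMPase inhibition seen as more IP1 and lower FRET ratio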
Target sequence (P97697 whole entry, looked up): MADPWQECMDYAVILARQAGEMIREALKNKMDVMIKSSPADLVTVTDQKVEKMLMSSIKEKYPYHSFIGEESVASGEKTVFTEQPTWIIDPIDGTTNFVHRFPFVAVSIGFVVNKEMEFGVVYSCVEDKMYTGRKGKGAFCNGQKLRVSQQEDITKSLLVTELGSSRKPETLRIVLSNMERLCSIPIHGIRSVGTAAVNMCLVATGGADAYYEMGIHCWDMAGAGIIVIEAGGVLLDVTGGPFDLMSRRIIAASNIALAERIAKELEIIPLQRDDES
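Seeded CHO-M1 cells were dosed with compound at up to 46 uM, stimulated with carbachol for 30 min, then lysed in IP-One detection reagents. Higher IP1 lowers the TR-FRET signal.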
HPGD block: HPGD (human) dehydrogenase inhibition; P15428; purified HPGD, NADH fluorescence kinetic, PGE2 substrate; Potency, µM, without a hit: at the top dose activity change, negative = inhibition, hits mostly inhibitors; hit rate 4.3% among 150,000; active means well fitted inhibition curve with a large enough effect, not every such curve was filed as active; inconclusive means small, poorly fitted or top-dose-only effect, or another doubt; inactive means no such curve, though single readings can be large or run the other way; further: potency means the concentration at half of the fitted maximal effect
Target sequence (P15428 whole entry, looked up): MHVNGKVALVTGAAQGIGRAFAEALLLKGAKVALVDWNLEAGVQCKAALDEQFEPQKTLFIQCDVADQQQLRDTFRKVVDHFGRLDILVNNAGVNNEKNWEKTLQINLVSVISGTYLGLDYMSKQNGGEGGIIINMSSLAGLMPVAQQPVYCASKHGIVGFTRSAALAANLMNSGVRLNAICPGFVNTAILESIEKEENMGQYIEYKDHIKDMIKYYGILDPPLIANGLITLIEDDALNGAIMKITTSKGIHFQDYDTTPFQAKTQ
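20 nM HPGD preincubated 15 min at room temperature with compound in 50 mM Tris-HCl pH 8, 0.01% Tween 20. Started with 1 mM NAD+ and 30 uM prostaglandin E2; NADH fluorescence (360/450 nm) read 5 times over 30-s intervals, last minus first.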
IMPase Li inh: membrane-permeable IMPase blocker, potentiated with lithium; hit rate 0.35% among 210,000; Potency, µM (doses to about 59.4 µM), inactives show at the top dose activity, negative = IMPase inhibition, actives largely listed as inhibitors; CHO-M1 cells, IP1 TR-FRET (IP-One), carbachol + lithium;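 further: IP1 builds up when IMPase is blocked and the TR-FRET signal falls; potency means the concentration at half of the fitted maximal effect; plate controls were basal vehicle for no effect and high inhibitor control for full effect; nearly all actives have a fitted effect of over 50% in size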
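Readout is a homogeneous TR-FRET IP1 immunoassay (Ex 320, Em 665 and 620), where raised cytosolic IP1 lowers signal. Cells were CHO-M1 treated 30 min at 37C with test compounds plus a little lithium; AC50 values came from Hill-equation fitting.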
PNC assembly inh: inhibitors of perinucleolar compartment assembly. PC3M PTB-GFP, PNC prevalence imaging, 16 h; hits give low values. activity change (PNC), negative = inhibition, % at 10 µM. hit rate 3.1% among 140,000;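 active means readout at or below -70, meaning at least 70% loss of cells showing the perinucleolar compartment, a nuclear body marking cancer cells; inconclusive means readout between -30 and a set limit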;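 further: plate controls were DMSO wells for no effect and camptothecin positive control wells for full effect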
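PC3M cells stably expressing PTB-GFP, 750–1000 cells/well, treated 16 h at 37 °C with compound (23 nl of library stock), in duplicate. After paraformaldehyde fixation and Hoechst stain, imaged at 20x; PNC prevalence scored by image analysis.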
Starred values were filed as active, the others as inactive; [ ] = remark or other dose. Unless noted, the call rests on the fitted dose curve; in most records, active means well fitted curve in the direction sought with a large enough effect; inconclusive means small, poorly fitted or top-dose-only effect, or another doubt; inactive means no such curve, though single readings can be large; an effect the other way counts as inactive or inconclusive. Unless noted, on the % scale 0 is the no-effect control and ±100 the full control effect.

COc1ccc(OC)c(NC(=O)CSc2nnc(CNc3ccc(F)cc3)o2)c1 was read as NPSR antagonist -24%[46.1 µM], ALDH1A1 block -5%, IMPase inh -4, HPGD block -4%, IMPase Li inh 6%[38.3 µM] and PNC assembly inh 36.
For Cc1cc(C(=O)N/N=C(\CCC(=O)O)c2cccs2)c2ccccc2n1 the results were NPSR antagonist 14%, ALDH1A1 block 25µM* and IMPase Li inh -4%.
For CCN1/C(=C/c2ccc3cc(C)ccc3[n+]2CC)Sc2cc(C)c(C)cc21 the results were NPSR antagonist inconclusive, ALDH1A1 block -6% and IMPase Li inh -17%.
Screening CC(=O)Nc1ccc(S(=O)(=O)NCC(=O)OCC(=O)N2CCN(c3ccccc3)CC2)cc1 returned NPSR antagonist 14%, ALDH1A1 block 20µM*, HPGD block 0%, IMPase Li inh -1% and PNC assembly inh 50.
`Cc1cc(NC(=O)CN2CCOCC2)n(-c2nc3ccccc3s2)n1` gave NPSR antagonist -19%[46.1 µM], ALDH1A1 block 22µM*, IMPase inh 8, HPGD block -8%, IMPase Li inh -6%[38.3 µM] and PNC assembly inh 29.
COc1cc(NC(=O)c2onc(C)c2Cl)c(OC)cc1Cl was read as NPSR antagonist 5%[46.1 µM], ALDH1A1 block inconclusive, IMPase inh -4, HPGD block -21%, IMPase Li inh 8% and PNC assembly inh -17.
`Cc1cc(=O)oc2cc(OCc3nnc(-c4ccccc4Br)o3)ccc12` gave NPSR antagonist -25%[46.1 µM], ALDH1A1 block inconclusive, IMPase inh 8, HPGD block inconclusive, IMPase Li inh 20%[38.3 µM] and PNC assembly inh 13.
For C=CCN1C(=O)/C(=C/c2ccc(OC)cc2)S/C1=N/c1nccs1 the results were NPSR antagonist 2%, ALDH1A1 block inconclusive, IMPase inh -5, HPGD block -8%, IMPase Li inh 10% and PNC assembly inh 12.
For O=C(NNc1ccc([N+](=O)[O-])cc1)C1CC1c1ccccc1 (configuration not stated) the results were NPSR antagonist 22%, ALDH1A1 block 10µM*, HPGD block 25µM*, IMPase Li inh -2% and PNC assembly inh 23.
CCCCCn1c(CN(C)Cc2ccccc2)nc2c1c(=O)n(C)c(=O)n2C was read as NPSR antagonist -21%[46.1 µM], ALDH1A1 block 10µM*, IMPase inh 12, HPGD block -8%, IMPase Li inh 24%[38.3 µM] and PNC assembly inh inconclusive.
Screening COc1ccc(Cc2nnc(NC(=O)C3CCCO3)s2)cc1 (configuration not stated) returned NPSR antagonist inconclusive, ALDH1A1 block inconclusive, IMPase inh 6, HPGD block -18%, IMPase Li inh 12%[38.3 µM] and PNC assembly inh -123*.
For COc1ccc(S(=O)(=O)N2CCOCC2)cc1OC the results were NPSR antagonist 8%, ALDH1A1 block 2%, HPGD block -2%, IMPase Li inh 7% and PNC assembly inh -18.
Screening Cn1c(Cn2c(=O)sc3ccccc32)nnc1SCC(=O)NCc1ccccc1 returned NPSR antagonist -1%[46.1 µM], ALDH1A1 block 8%, IMPase inh 0, HPGD block -7%, IMPase Li inh -2% and PNC assembly inh 5.
For CC(=O)Nc1ccc(C(=O)CSc2nnnn2C2CCCC2)cc1 the results were NPSR antagonist 22%, ALDH1A1 block 16µM* and IMPase Li inh 9%.
Cc1ccc2[nH]c(=O)c(CN(Cc3ccco3)C(=O)c3ccncc3)cc2c1 was read as NPSR antagonist -10%[46.1 µM], ALDH1A1 block -15%, IMPase inh 2, HPGD block -17%, IMPase Li inh -10%[38.3 µM] and PNC assembly inh -23.
O=C(c1ccc(Cl)cc1)N1CCC(O)(CSc2ccc(Cl)cc2)CC1 was read as NPSR antagonist -17%[46.1 µM], ALDH1A1 block 16µM*, IMPase inh 1, HPGD block -11%, IMPase Li inh 24%[38.3 µM] and PNC assembly inh -9.
O=C1C(N2CCOCC2)=C(n2nnc3ccccc32)C(=O)c2ccccc21 was read as NPSR antagonist inconclusive, ALDH1A1 block 1.3µM*, IMPase inh 40, HPGD block inconclusive, IMPase Li inh 64%[38.3 µM] and PNC assembly inh 12.
Clc1ccc(SCCn2cncn2)cc1 was read as NPSR antagonist -6%[46.1 µM], ALDH1A1 block -4%, IMPase inh 4, HPGD block -3%, IMPase Li inh -6%[38.3 µM] and PNC assembly inh -25.
Screening COc1ccc2c(C)cc(SCC(=O)Nc3ncc(Cl)cc3Cl)nc2c1 returned NPSR antagonist inconclusive, ALDH1A1 block inconclusive, HPGD block inconclusive, IMPase Li inh 13µM* and PNC assembly inh 9.
Screening O=C1C=C(NCc2ccc(Cl)c(Cl)c2)C2(CCCCC2)O1 returned NPSR antagonist inconclusive, ALDH1A1 block inconclusive, IMPase inh 8, HPGD block -8%, IMPase Li inh 9%[38.3 µM] and PNC assembly inh 1.
Screening CCOC(=O)c1c(C)[nH]c(C(=O)CSc2nnc(C3CC3)n2N)c1C returned NPSR antagonist -2%[46.1 µM], ALDH1A1 block -8%, IMPase inh -2, HPGD block -10%, IMPase Li inh 40%[38.3 µM] and PNC assembly inh -14.
Screening CN(C)CCCNC(=O)c1ccc(Cl)c(S(=O)(=O)N(C)c2ccccc2)c1 returned NPSR antagonist -1%[46.1 µM], ALDH1A1 block -3%, IMPase inh 1, HPGD block -15%, IMPase Li inh -3%[38.3 µM] and PNC assembly inh -108*.
Cc1nc2sc3c(NCc4ccco4)ncnc3c2c2c1COC(C)(C)C2 was read as NPSR antagonist -6%[46.1 µM], ALDH1A1 block inconclusive, IMPase inh 8, HPGD block -13%, IMPase Li inh 24% and PNC assembly inh inconclusive.
OC1CCN(Cc2cccc(Oc3ccccc3)c2)CC1 was read as NPSR antagonist 5%[46.1 µM], ALDH1A1 block 6%, IMPase inh 7, HPGD block -5%, IMPase Li inh 1%[38.3 µM] and PNC assembly inh 2.
O=C(O)c1ccc(N[C@H](c2ccccc2)c2ccc3cccnc3c2O)cc1 was read as ALDH1A1 block 4µM*, HPGD block inconclusive and IMPase Li inh 3%.
O=C1NC(=S)N/C1=C/c1cc([N+](=O)[O-])ccc1O was read as NPSR antagonist -12%[46.1 µM], ALDH1A1 block 5µM*, IMPase inh 10, HPGD block inconclusive, IMPase Li inh 4%[38.3 µM] and PNC assembly inh 31.
`NC(=O)c1ccc(NC(=O)COC(=O)CCc2ccc(S(=O)(=O)N3CCCCC3)cc2)cc1` gave NPSR antagonist 11%, ALDH1A1 block 6% and IMPase Li inh -13%.
